Test results as given in PubChem BioAssay (EPA / NIEHS).
Calls of active or inactive are those of the source. How the source made its calls: active means hit-call score of the fitted dose curve at least 0.9, where 1 is the maximum; inactive means score below 0.9.

assay: APR_HepG2_MitoticArrest_72hr: Apredica 72-hour HepG2 Assay for Mitotic Arrest (AID 2282918); settings: high-content imaging, actives raise or lower the signal
Outline: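 HepG2 cells were exposed for 72 hr to compound at 0.39–200 uM (10 concentrations, duplicate) in 0.5% v/v DMSO, fixed in 3.7% formaldehyde, immunostained for phospho-histone H3 with Hoechst 33342 and imaged by high-content fluorescence; bidirectional fits versus DMSO.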

Row | Compound | outcome | AC50
1 | CC(N)=O | inactive | –
2 | CC(COCC(C)OC(=O)c1ccccc1)OC(=O)c1ccccc1 (stereo unspecified) | inactive | –
3 | O=C(NS(=O)(=O)/C=C/c1cccs1)c1ccc(F)cc1Br | inactive | –
4 | O=C(Oc1ccccc1)c1cccc(C(=O)Oc2ccccc2)c1 | inactive | –
5 | Cc1occc(=O)c1O | inactive | –
6 | N[C@@H](Cc1c[nH]c2ccccc12)C(=O)O | inactive | –
7 | CSc1ccc(Oc2ccc(S(N)(=O)=O)cc2CN(C)C)cc1C | inactive | –
8 | CC(=O)O[C@]1(C(C)=O)CC[C@H]2[C@@H]3C=C(Cl)C4=CC(=O)[C@@H]5C[C@@H]5[C@]4(C)[C@H]3CC[C@@]21C | inactive | –
9 | CC(=O)O | – | 92.8 µM (active)
10 | CCCCOC(=O)CCCCC(=O)OCCCC | inactive | –
11 | CCCCCCCCCCCCCCCCO | inactive | –
12 | O=C(N[C@@H](c1ccccc1)[C@@H]1CCCCN1)c1cccc(C(F)(F)F)c1Cl | – | 9.47 µM (active)
13 | Cn1cnc2c1c(=O)[nH]c(=O)n2C | inactive | –
14 | O=Cc1ccccc1C=O | inactive | –
15 | NC=O | inactive | –
16 | CC(=O)CC(c1ccccc1)c1c(O)c2ccccc2oc1=O (stereo unspecified) | inactive | –
17 | C#CC(O)C(CC)CCCC (stereo unspecified) | inactive | –
18 | Nc1nc(=S)c2[nH]cnc2[nH]1 | – | 21 µM (active)
19 | Cc1ccc(-c2cc(C(F)(F)F)nn2-c2ccc(S(N)(=O)=O)cc2)cc1 | inactive | –
20 | CCCCCCC(C=O)=Cc1ccccc1 | inactive | –
21 | O=C1NC(=O)C(c2ccccc2)(c2ccccc2)N1 | inactive | –
22 | O=C(O)c1cccnc1 | – | 116 µM (active)
23 | O=C1CCCCC1 | inactive | –
24 | CCCC(=O)O | inactive | –
25 | C/C=C/c1ccc(OC)cc1 | inactive | –
26 | CC(=O)OCC(COC(C)=O)OC(C)=O | inactive | –
27 | O=NO | inactive | –
28 | CC(C)c1cccc(C(C)C)c1 | inactive | –
29 | CC(C)NCC(O)c1ccc(O)c(O)c1 (stereo unspecified) | inactive | –
30 | CC(C)COC(=O)CCCCC(=O)OCC(C)C | inactive | –

assay: APR_HepG2_MicrotubuleCSK_72hr: Apredica 72-hour HepG2 Assay for Microtubule CSK Stabilty (AID 2282919); settings: HepG2 microtubule cytoskeleton, high-content imaging, actives raise or lower the signal
Outline: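 Read-out is tubulin fluorescence intensity from high-content imaging of HepG2 cells, with nuclei identified by Hoechst 33342. Treatment lasts 72 h at 0.39–200 uM, and curves are fitted bidirectionally against the DMSO negative control.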

Row | Compound | outcome
31 | CC(N)=O | inactive
32 | CC(COCC(C)OC(=O)c1ccccc1)OC(=O)c1ccccc1 (stereo unspecified) | inactive
33 | O=C(NS(=O)(=O)/C=C/c1cccs1)c1ccc(F)cc1Br | inactive
34 | O=C(Oc1ccccc1)c1cccc(C(=O)Oc2ccccc2)c1 | inactive
35 | Cc1occc(=O)c1O | inactive
36 | N[C@@H](Cc1c[nH]c2ccccc12)C(=O)O | inactive
37 | CSc1ccc(Oc2ccc(S(N)(=O)=O)cc2CN(C)C)cc1C | inactive
38 | CC(=O)O[C@]1(C(C)=O)CC[C@H]2[C@@H]3C=C(Cl)C4=CC(=O)[C@@H]5C[C@@H]5[C@]4(C)[C@H]3CC[C@@]21C | inactive
39 | CC(=O)O | inactive
40 | CCCCOC(=O)CCCCC(=O)OCCCC | inactive
41 | CCCCCCCCCCCCCCCCO | inactive
42 | O=C(N[C@@H](c1ccccc1)[C@@H]1CCCCN1)c1cccc(C(F)(F)F)c1Cl | inactive
43 | Cn1cnc2c1c(=O)[nH]c(=O)n2C | inactive
44 | O=Cc1ccccc1C=O | inactive
45 | NC=O | inactive
46 | CC(=O)CC(c1ccccc1)c1c(O)c2ccccc2oc1=O (stereo unspecified) | inactive
47 | C#CC(O)C(CC)CCCC (stereo unspecified) | inactive
48 | Nc1nc(=S)c2[nH]cnc2[nH]1 | inactive
49 | Cc1ccc(-c2cc(C(F)(F)F)nn2-c2ccc(S(N)(=O)=O)cc2)cc1 | inactive
50 | CCCCCCC(C=O)=Cc1ccccc1 | inactive
51 | O=C1NC(=O)C(c2ccccc2)(c2ccccc2)N1 | inactive
52 | O=C(O)c1cccnc1 | inactive
53 | O=C1CCCCC1 | inactive
54 | CCCC(=O)O | inactive
55 | C/C=C/c1ccc(OC)cc1 | inactive
56 | CC(=O)OCC(COC(C)=O)OC(C)=O | inactive
57 | O=NO | inactive
58 | CC(C)c1cccc(C(C)C)c1 | inactive
59 | CC(C)NCC(O)c1ccc(O)c(O)c1 (stereo unspecified) | inactive
60 | CC(C)COC(=O)CCCCC(=O)OCC(C)C | inactive

assay: APR_HepG2_P-H2AX_24hr: Apredica 24-hour HepG2 Assay for H2AX Phosphorylation (AID 2282920); settings: high-content imaging, actives raise or lower the signal
Outline: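 HepG2 human liver cells were exposed for 24 hr to compounds at 0.39–200 uM in duplicate, with 0.5% v/v DMSO final. Fixed cells were immunostained for phospho-histone H2A.x plus Hoechst 33342, imaged by HCS fluorescence, and fitted bidirectionally against DMSO.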

Row | Compound | outcome | AC50
61 | O=C(NS(=O)(=O)/C=C/c1cccs1)c1ccc(F)cc1Br | inactive | –
62 | O=C(Oc1ccccc1)c1cccc(C(=O)Oc2ccccc2)c1 | inactive | –
63 | CSc1ccc(Oc2ccc(S(N)(=O)=O)cc2CN(C)C)cc1C | – | 92.5 µM (active)
64 | CC(=O)O | – | 66.4 µM (active)
65 | CCCCOC(=O)CCCCC(=O)OCCCC | inactive | –
66 | Cn1cnc2c1c(=O)[nH]c(=O)n2C | inactive | –
67 | CC(=O)CC(c1ccccc1)c1c(O)c2ccccc2oc1=O (stereo unspecified) | inactive | –
68 | Nc1nc(=S)c2[nH]cnc2[nH]1 | inactive | –
69 | CCCCCCC(C=O)=Cc1ccccc1 | inactive | –
70 | O=C1CCCCC1 | inactive | –
71 | C/C=C/c1ccc(OC)cc1 | inactive | –

assay: APR_HepG2_StressKinase_72hr: Apredica 72-hour HepG2 Assay for Stress Kinase (AID 2282921); settings: HepG2 stress kinase (phospho-c-Jun) imaging, actives raise or lower the signal
Outline: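 HepG2 cells treated 72 hr with 0.39–200 uM compound, 0.5% v/v DMSO, duplicate wells. After formaldehyde fixation and Triton permeabilization, stained with anti-phospho-c-Jun (1:500) and Cy3 secondary, imaged at 20x. Fitted in both directions against DMSO.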

Row | Compound | outcome | AC50
72 | CC(N)=O | inactive | –
73 | CC(COCC(C)OC(=O)c1ccccc1)OC(=O)c1ccccc1 (stereo unspecified) | inactive | –
74 | O=C(NS(=O)(=O)/C=C/c1cccs1)c1ccc(F)cc1Br | inactive | –
75 | O=C(Oc1ccccc1)c1cccc(C(=O)Oc2ccccc2)c1 | inactive | –
76 | Cc1occc(=O)c1O | inactive | –
77 | N[C@@H](Cc1c[nH]c2ccccc12)C(=O)O | inactive | –
78 | CSc1ccc(Oc2ccc(S(N)(=O)=O)cc2CN(C)C)cc1C | inactive | –
79 | CC(=O)O[C@]1(C(C)=O)CC[C@H]2[C@@H]3C=C(Cl)C4=CC(=O)[C@@H]5C[C@@H]5[C@]4(C)[C@H]3CC[C@@]21C | inactive | –
80 | CC(=O)O | inactive | –
81 | CCCCOC(=O)CCCCC(=O)OCCCC | inactive | –
82 | CCCCCCCCCCCCCCCCO | inactive | –
83 | O=C(N[C@@H](c1ccccc1)[C@@H]1CCCCN1)c1cccc(C(F)(F)F)c1Cl | inactive | –
84 | Cn1cnc2c1c(=O)[nH]c(=O)n2C | inactive | –
85 | O=Cc1ccccc1C=O | inactive | –
86 | NC=O | inactive | –
87 | CC(=O)CC(c1ccccc1)c1c(O)c2ccccc2oc1=O (stereo unspecified) | inactive | –
88 | C#CC(O)C(CC)CCCC (stereo unspecified) | inactive | –
89 | Nc1nc(=S)c2[nH]cnc2[nH]1 | inactive | –
90 | Cc1ccc(-c2cc(C(F)(F)F)nn2-c2ccc(S(N)(=O)=O)cc2)cc1 | – | 111 µM (active)
91 | CCCCCCC(C=O)=Cc1ccccc1 | inactive | –
92 | O=C1NC(=O)C(c2ccccc2)(c2ccccc2)N1 | inactive | –
93 | O=C(O)c1cccnc1 | inactive | –
94 | O=C1CCCCC1 | inactive | –
95 | CCCC(=O)O | inactive | –
96 | C/C=C/c1ccc(OC)cc1 | inactive | –
97 | CC(=O)OCC(COC(C)=O)OC(C)=O | inactive | –
98 | O=NO | inactive | –
99 | CC(C)c1cccc(C(C)C)c1 | inactive | –
100 | CC(C)NCC(O)c1ccc(O)c(O)c1 (stereo unspecified) | inactive | –
101 | CC(C)COC(=O)CCCCC(=O)OCC(C)C | inactive | –
